Results: PubChem BioAssay AID1209 (Sanford-Burnham Center for Chemical Genomics, 2008)
Screen size: about 190,000 compounds; about 810 (0.43%) were called active. For the sample, actives were picked, then their nearest neighbours and some compounds at random. A number with no mark means an inactive call. Rule as the data show it: active = inhibition above about 50%; inactive = the rest.

biological target: Mannose-6-phosphate isomerase (Homo sapiens) (UniProt P34949); assay: MPI enzyme activity inhibition – biochemical, fluorescence intensity, coupled assay, primary screen (AID 1209); conditions: purified PMI enzyme, at 20 µM, active compounds read high;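 also: plate controls were DMSO vehicle for no effect and wells lacking substrate for full effect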
Sequence (P34949 whole entry, looked up): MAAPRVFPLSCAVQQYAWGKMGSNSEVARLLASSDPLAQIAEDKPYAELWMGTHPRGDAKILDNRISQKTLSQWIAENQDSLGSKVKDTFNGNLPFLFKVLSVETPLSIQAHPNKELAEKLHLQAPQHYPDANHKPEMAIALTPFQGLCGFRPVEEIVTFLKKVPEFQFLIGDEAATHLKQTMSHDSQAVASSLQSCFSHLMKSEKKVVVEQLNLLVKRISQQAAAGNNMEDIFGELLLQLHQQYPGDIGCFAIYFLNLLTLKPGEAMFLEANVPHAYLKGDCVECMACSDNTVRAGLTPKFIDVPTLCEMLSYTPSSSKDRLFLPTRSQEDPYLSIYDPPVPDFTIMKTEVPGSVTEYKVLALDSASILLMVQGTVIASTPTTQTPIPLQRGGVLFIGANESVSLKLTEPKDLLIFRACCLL

| SMILES | inhibition |
| --- | --- |
| CCOC(=O)Cc1cnc(N)s1 | 2.1% |
| COc1ccc(-c2cc(=O)c3c(O)c(OC)c(O)cc3o2)cc1 | 0.6% |
| CCOC(=O)C1=C(C)N(C)C(=O)NC1c1c(C)nn(-c2ccccc2)c1C (stereo not given) | -0.2% |
| CCCCN1C(=O)Cc2c1nc(N)c1c(N)nc(N(CCC)CCC)c(C#N)c21 | 21.8% |
| Oc1ccc(C2N=C(c3ccccc3)NC(c3ccccc3)=N2)cc1 | 3.9% |
| CCN(CC)c1ccc(NC(=O)/C=C/c2cc(Br)ccc2OC)cc1 | 6.9% |
| COc1cc(N=C2C(=O)N3c4c(cccc42)C(C)=CC3(C)C)cc(OC)c1 | 34.1% |
| Cc1cc(C(=O)Nc2ccc(C(=O)O)cc2)c(-c2ccccc2)o1 | 4% |
| COc1ccc(S(=O)(=O)N2CCOCC2)cc1NC(=O)CN1CCCCCC1 | -4.3% |
| COc1ccc2c(c1)CC/C(=C/c1ccco1)C2=O | 33.2% |
| Cc1ccccc1NC(=O)N1CCC(C(=O)c2ccc(F)cc2)CC1 | -0.8% |
| CCN(C(=S)Nc1cccnc1)c1ccccc1 | 4% |
| Cc1cccc(NC(=O)c2sc3nc4c(c(-c5cccs5)c3c2N)CN(C)CC4)c1 | -14.8% |
| CCN(CC)Cc1c(O)ccc2c(=O)c(-c3ccc4c(c3)OCCO4)coc12 | 5.6% |
| NS(=O)(=O)c1ccc(CNC(=S)Nc2ccc(F)c(Cl)c2)cc1 | 17.2% |
| CCn1c(SCC(=O)NC2CCS(=O)(=O)C2)nnc1-c1ccccc1 (stereo not given) | -4.5% |
| COc1cc(NC(=S)Nc2cccnc2)cc(OC)c1 | 55.4% (active) |
| Cc1cn(C2OC(COC(=O)c3ccccc3)C(OC(=O)c3ccccc3)C2OC(=O)c2ccccc2)c(=O)[nH]c1=O (stereo not given) | 3.7% |
| CCCn1nc(C(=O)NC2CCCc3ccccc32)c2ccccc2c1=O (stereo not given) | 6.9% |
| O=C(C1CC1)N1N=C(C2CCCCC2)CC1(O)C(F)(F)F (stereo not given) | 6.9% |
| Cc1c(N=CC=Nc2c(C)n(C)n(-c3ccccc3)c2=O)c(=O)n(-c2ccccc2)n1C | -0.3% |
| CCOC(=O)/C(C)=C1\NC(C)(C)Cc2ccccc21 | 94.7% (active) |
| COc1ccc(C2=NN(C(=O)CSc3nnc(C)n3C)C(c3ccco3)C2)cc1 (stereo not given) | -23.9% |
| CC(C)(C)C1CCC(=NNC(=O)c2ccccc2-n2cccc2)CC1 (stereo not given) | 21% |
| O=C(Nc1ccccc1Cl)N1CCN(C/C=C/c2ccccc2)CC1 | -2% |

| SMILES | inhibition |
| --- | --- |
| Cc1nnc(SCC(=O)c2ccc([N+](=O)[O-])cc2)s1 | 2.6% |
| CCN1/C(=C/c2ccc3ccccc3[n+]2CC)C=Cc2ccccc21 | 15.5% |
| CC(C)(C)NC(=O)Nc1ccc2nccnc2c1 | 4.4% |
| Cc1cc2oc(=O)cc(CN3CCCc4ccccc43)c2cc1C | -11.2% |
| CCN(CC)c1ccc(NC(=O)c2ccc(=O)[nH]c2)cc1S(=O)(=O)Nc1ccccc1OC | 61.7% (active) |
| CCc1c(C(C)S(=O)(=O)c2ccccc2)[nH]c(=O)n1CC (stereo not given) | -38% |
| COc1ccc(Br)cc1C1CC(=O)N2CN(Cc3ccccc3)CSC2=C1C#N (stereo not given) | 34.2% |
| O=C(COc1ccccc1O)N1CCN(C(=O)c2ccco2)CC1 | 4% |
| CSc1nc(=NC(C)=O)ss1 | 54.4% (active) |
| CC(C)c1nnc(NC(=O)CSc2ncn[nH]2)s1 | 10.7% |
| O=C(CCN1CCN(c2ccccc2F)CC1)c1ccc(Br)cc1 | 59.8% (active) |
| Cc1ccc(-c2nc(N)sc2C)cc1 | -11% |
| CCCN1CNC(=S)N(c2ccccc2OCC)C1 | -9.9% |
| COc1ccc(Cn2c(C)c(C)c(C#N)c2NC(=O)Nc2cccc(C)c2)cc1 | -1.9% |
| S=C(Nc1ccc2cn[nH]c2c1)Nc1ccc(Cl)cc1Cl | 55.6% (active) |
| CN(C)S(=O)(=O)c1cccc(-c2cn3ccccc3n2)c1 | -3.5% |
| CCOc1c(Cl)cc(CNc2ccc(S(N)(=O)=O)cc2)cc1OC | -1.5% |
| CCOc1cc(CNc2ccc(N3CCOCC3)cc2)cc(Br)c1OCC | 6.4% |
| O=C1NCCCC2c3cc(O)c4ccccc4c3OC12N1CCCCC1 (stereo not given) | 21% |
| O=C(NCc1ccncc1)Nc1cc(Cl)ccc1Cl | 8.5% |
| CC(Sc1nncn1C)C(=O)Nc1nnc(-c2ccccc2)s1 (stereo not given) | 8.5% |
| CCOC(=O)c1ccc(NC(=O)CSCC(=O)OCC(=O)c2ccccc2)cc1 | 19.6% |
| O=C(c1cccnc1)N1N=C(C2CCCCC2)CC1(O)C(F)(F)F (stereo not given) | -7.1% |
| COc1ccc(OCC(=O)N/N=C(\C)c2cc3ccccc3o2)cc1 | 4.9% |
| COc1ccc(-n2nc(C(=O)NCC(=O)NCc3ccco3)c3ccccc3c2=O)cc1 | 0.1% |

| SMILES | inhibition |
| --- | --- |
| CC1(C)Oc2cc(N)c([N+](=O)[O-])cc2O1 | 17.5% |
| Cc1cc(NC(=O)CCc2ccc(S(=O)(=O)N3CCOCC3)cc2)n(-c2ccccc2)n1 | -7% |
| CC1CCCN(CCOc2ccc(Br)cc2)C1 (stereo not given) | -8.8% |
| CCCC(C(=O)O)N1C(=O)/C(=C2\C(=O)N(C)c3ccccc32)SC1=S (stereo not given) | 16.5% |
| NCc1oc(-c2ccccc2)cc1C(=O)O | -55.4% |
| CC(C)c1ccc(C2CC(=O)N3CN(C)CSC3=C2C#N)cc1 (stereo not given) | 40.6% |
| O=C(O)c1ccc(NC2=C/C(=N/S(=O)(=O)c3ccccc3)c3ccccc3C2=O)cc1 | -68.7% |
| COc1ccc(NS(=O)(=O)c2ccc(OCC(=O)N3CCOCC3)cc2)cc1 | 10.6% |
| COc1ccc2c(c1)-c1nc(/N=C/c3c(O)ccc4ccccc34)sc1CC2 | 77.9% (active) |
| CCOC(=O)c1sc(NC(=O)c2cc(-c3ccccc3C)nc3ccccc23)c(C#N)c1C | 47.9% |
| Cc1c(N=C2C=CC(=O)c3ccccc32)c(=O)n(-c2ccccc2)n1C | 55.2% (active) |
| O=C(Nc1nc2c(s1)CCCC2)c1nn(Cc2ccccc2)c(=O)c2ccccc12 | 0.4% |
| CCn1nnnc1SCC(=O)Nc1cc(OC)cc(OC)c1 | 2.1% |
| O=c1c2ccccc2nc2c3ccccc3c(NCc3cccnc3)nn12 | 6.3% |
| CCOC(=O)c1c2ccc(OCC(=O)N/N=C/c3ccccc3C(F)(F)F)cc2n2ccccc12 | 59.8% (active) |
| CN1CCC(N(C)C(=S)Nc2ccc(SC(F)F)cc2)CC1 | -2% |
| Cc1oc2c(c1C(=O)c1ccccc1)C(=O)C(=O)c1ccccc1-2 | 73.6% (active) |
| O=C(Nc1cccc(S(=O)(=O)N2CCOCC2)c1)c1cn(-c2ccccc2)nc1-c1ccc(F)cc1 | 6.6% |
| C=CCn1c(SCc2ccccc2)nnc1-c1cccnc1 | 1.3% |
| COC(=O)C1=C(C(=O)OC)SC(=C2C(=S)C(C)(C)N(C(=O)C3CC3)c3ccccc32)S1 | 71.6% (active) |
| CCN(CC)CCCn1c(C)cc2c(c1=O)C(c1cc(OC)c(OC)cc1OC)C(C#N)=C(N)O2 (stereo not given) | -0.8% |
| O=C(Cn1cncn1)NCCCc1ccccc1 | 4.2% |
| Cc1occc(=O)c1O | -5.2% |
| COc1ccc(NC(=S)NN2CCN(C)CC2)cc1OC | 22.9% |
| COc1ccc(N/C=C2\CCc3ccccc3C2=O)cc1 | 97.9% (active) |

| SMILES | inhibition |
| --- | --- |
| O=C(Nc1ccc(N=Nc2ccccc2)cc1)c1ccccc1Cl | 2.6% |
| CCC(C)c1ccc(O)c(N)c1 (stereo not given) | 26.6% |
| CCCOC(=O)c1ccc(Nc2nc(C)cc(=O)[nH]2)cc1 | 1.7% |
| CCOC(=O)C1=C(N)Oc2cc(C)n(C)c(=O)c2C1c1ccncc1 (stereo not given) | 10% |
| O=C(NNC(=S)Nc1ccccc1)c1cccs1 | -13.9% |
| Cc1cc(N)n(-c2ccccc2C)n1 | 11.2% |
| Cn1c(COc2ccc([N+](=O)[O-])cc2)nnc1SCC(N)=O | -9.7% |
| NC(=S)Nc1cccc2cnccc12 | 16.4% |
| O=C1NC(=O)/C(=C/c2ccc(O)cc2)S1 | -8.7% |
| COc1ccc(C(=O)Nc2nc3c(s2)Cc2cc(OC)ccc2-3)cc1 | -2.4% |
| CCOc1cc(CNc2ccc3[nH]c(=O)[nH]c3c2)ccc1OCC(=O)NC(C)(C)C | 75% (active) |
| Cc1[nH]c(=S)[nH]c(=O)c1CCCO | 12.6% |
| Nn1cnnc1N/N=C/c1ccc(Cl)c([N+](=O)[O-])c1 | 13.3% |
| COc1ccc(CNc2nc(-c3cccnc3)nn2C(=O)C(C)C)cc1 | 1.5% |
| CC1=CC(=O)C=C(C)C1=NOc1ccccc1[N+](=O)[O-] | 25.5% |
| O=C(O)c1cc(NCc2c(F)cccc2Cl)ccc1N1CCOCC1 | 4.6% |
| Cc1cc(C)n2nc(CCc3nc4nc(C)cc(C)n4n3)nc2n1 | -4.4% |
| Oc1cccc(NC(=S)Nc2ccc(SC(F)F)cc2)c1 | 18.1% |
| Cc1c(Br)c(C(=O)NCc2cc3cc(Cl)ccc3[nH]2)nn1C | 5.7% |
| Oc1[nH]c2ccccc2c1C=NCC1CCCO1 (stereo not given) | -2.9% |
| O=C(Cc1ccc(Cl)cc1Cl)Nc1cccc(S(=O)(=O)Nc2ccccc2F)c1 | 59% (active) |
| O=C1N2CCCc3cccc(c32)C12Nc1ccccc1S2 (stereo not given) | 22.1% |
| Nc1ccc2c(c1)OC1(CCCC1)O2 | 6.1% |
| O=C(COC(=O)/C=C/c1ccc([N+](=O)[O-])cc1)NC(c1ccccc1)c1ccccc1 | 13% |
| N#Cc1cc(-c2ccccc2)c[nH]c1=O | 6.1% |
